Sampled rows, rich in hits. Any-hit rate of the full collection: about 1.5%.
cardiac RTF act – increases calcium sensitivity of human cardiac regulated thin filaments; IANBD-labeled TnC RTF fluorescence at EC20 calcium; 0% EC20 calcium, 100% full calcium; activation, % at 7.2 µM; 340,000 tested, 0.24% active; AID 493008;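 active means activation above the mean over all tested compounds plus 3 SD, cut at about 30% in these data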;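 further: rise in fluorescence read as greater calcium sensitivity of cardiac thin filaments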
IDE cell inh – cellular human IDE inhibition; P14735; HEK cells, FAbetaB cleavage, fluorescence polarization; inhibition, % at 5.59 µM; 320,000 tested, 0.41% active;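 active means percent inhibition above the average of all tested compounds plus 3 SD, set per screening campaign, cut at about 16% in these data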;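 further: IDE supplied by intact live HEK cells; FP after avidin binding of uncleaved biotin substrate so inhibition keeps polarization high; 0% = DMSO wells and 100% = 60 µM reference IDE inhibitor Ii1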
Target sequence (P14735 whole entry, looked up): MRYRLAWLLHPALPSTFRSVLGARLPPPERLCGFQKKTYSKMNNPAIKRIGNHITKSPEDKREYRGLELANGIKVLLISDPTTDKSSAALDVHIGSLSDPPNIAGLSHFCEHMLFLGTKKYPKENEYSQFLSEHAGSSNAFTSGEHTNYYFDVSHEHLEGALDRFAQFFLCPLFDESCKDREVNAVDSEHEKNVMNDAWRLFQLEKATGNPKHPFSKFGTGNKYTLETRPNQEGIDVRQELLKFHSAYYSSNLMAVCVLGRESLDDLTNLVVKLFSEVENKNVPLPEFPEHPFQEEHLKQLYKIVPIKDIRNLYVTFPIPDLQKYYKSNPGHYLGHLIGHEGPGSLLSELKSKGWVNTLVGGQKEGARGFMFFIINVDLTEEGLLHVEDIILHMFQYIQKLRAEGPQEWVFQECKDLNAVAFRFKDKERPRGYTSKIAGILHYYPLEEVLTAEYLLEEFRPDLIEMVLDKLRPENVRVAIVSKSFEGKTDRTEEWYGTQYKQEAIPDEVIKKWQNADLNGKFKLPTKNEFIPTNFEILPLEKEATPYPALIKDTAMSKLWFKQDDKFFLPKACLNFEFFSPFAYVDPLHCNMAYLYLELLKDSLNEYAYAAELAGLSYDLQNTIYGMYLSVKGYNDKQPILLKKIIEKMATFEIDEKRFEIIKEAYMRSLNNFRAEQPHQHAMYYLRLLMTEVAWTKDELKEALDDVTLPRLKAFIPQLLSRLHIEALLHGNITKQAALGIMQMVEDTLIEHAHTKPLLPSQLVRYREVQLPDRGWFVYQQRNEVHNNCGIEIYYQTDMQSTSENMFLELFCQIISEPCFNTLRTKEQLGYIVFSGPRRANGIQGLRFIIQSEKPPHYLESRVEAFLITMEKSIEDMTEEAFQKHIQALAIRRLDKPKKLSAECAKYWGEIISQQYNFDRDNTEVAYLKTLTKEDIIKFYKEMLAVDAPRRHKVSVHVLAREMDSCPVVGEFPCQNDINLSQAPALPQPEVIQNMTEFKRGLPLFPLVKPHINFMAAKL
Cardiac RTF inh – cardiac RTF calcium desensitization; IANBD-labeled cardiac RTF, Ca2+ fluorescence; AID 493244; 340,000 tested, 0.12% active; inhibition, % at 7.15 µM; P19429+P45379;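 active means inhibition above the mean inhibition of all tested compounds plus 3 SD, cut at about 17% in these data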;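 further: assay run at fixed EC70 calcium of 1.6 mM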
IDE cell activ – IDE (human) activation, cell-based; activation, % at 5.96 µM; AID 493087; 340,000 tested, 0.073% active; HEK cells, FAbeta-B cleavage, fluorescence polarization; 0% vehicle, 100% cell-free pure enzyme wells; P14735;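 active means activation above the mean of all tested compounds plus 3 SD, set per screening campaign, cut at about 17% in these data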
CRFBP-R2 block – antagonists of CRF-binding protein/CRF-R2 receptor complex | HEK293 CRF-R2/CRF-BP, CRF-induced calcium fluorescence | inhibition, % at 11.8 µM | 350,000 tested, 0.59% active | AID 588475;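 active means inhibition of the ligand-induced calcium signal above about 50% at the single tested concentration, limit read from the data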
CRFR2-BP ag – agonists of human CRF-binding protein/CRF-R2 receptor complex; HEK293 CRF-R2/CRF-BP, calcium dye fluorescence (FLIPR); percent of saturating CRF peptide response; activation, % at 13.2 µM; 350,000 tested, 0.46% active;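 active means activation of at least 50%, plus an integration ratio under a set limit after plate pattern correction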;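 further: plate controls were neutral control wells without compound for no effect and CRF at EC100 for full effect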
IDE inh confirm – cellular human IDE inhibition, confirmation; HEK cells, FAbetaB cleavage, fluorescence polarization; inhibition, % at 5.59 µM; shares compounds with IDE cell inh; 1,200 tested, 51% active;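 active means mean inhibition across triplicate wells above the cutoff set by the earlier primary insulin-degrading enzyme screen, cut at about 16% in these data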;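 further: 0% = DMSO wells and 100% = 60 µM reference IDE inhibitor Ii1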
HEK293 tox – kills HEK cells in IDE inhibitor counter-screen; 1,200 tested, 28% active; shares compounds with IDE cell inh; inhibition, % at 5.59 µM; HEK293 cytotoxicity, ATP luminescence; AID 449730; in the data active means inhibition above about 22%;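 further: 0% = vehicle wells and 100% = reference cytotoxic drug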
FP fluor counter – fluorescent artifact in IDE inhibitor FP assay | shares compounds with IDE cell inh | FP counterscreen for fluorescent artifacts, IDE probe project | IC50, µM | 30 tested, under 10 active | AID 588718; call rule not given here
* hit, by the source's call; nt = no result given.

SMILES | cardiac RTF act | IDE cell inh | Cardiac RTF inh | IDE cell activ | CRFBP-R2 block | CRFR2-BP ag | IDE inh confirm | HEK293 tox | others
O=C(CN1c2ccccc2Sc2ccccc21)NNC(=S)Nc1ccc(Cl)cc1 | 6 | -1 | 1 | -3 | -8 | -1 | nt | nt
CCN=C1S/C(=C\c2ccc(N3CCOCC3)cc2C)C(=O)N1CC | 2 | -1 | 8 | 5 | 6 | 1 | nt | nt
Cc1cccc(C(=O)Nc2ccc(C(=O)/C=C/c3cccnc3)cc2)c1 | 1 | 20* | -5 | -37 | -9 | 0 | 10 | 71*
CCOc1ccc(N2C(=O)S/C(=C\c3ccc(O)c(OC)c3)C2=O)cc1 | -3 | 19* | -4 | -11 | -8 | 4 | 20* | 7
C=CCN1C(=O)/C(=C\c2ccc(OC(=O)c3ccco3)c(OC)c2)SC1=S | 1 | 32* | 2 | -77 | -5 | 2 | 143* | 11
CC(C)[C@@H](N)C(=O)N/N=C/c1ccc2nccnc2c1 | 1 | 3 | -11 | -1 | -20 | -1 | nt | nt
COc1ccc(C(=O)N2CCN(C(=O)C3COc4ccccc4O3)CC2)cc1OC (centres undefined) | 3 | 17* | -13 | -19 | -3 | -2 | 16* | 5 | FP fluor counter=>55
O=C(NCc1cccs1)C1CCCN(C(=O)Nc2ccccc2)C1 (centres undefined) | -1 | 1 | 2 | -3 | -1 | 1 | nt | nt
O=C(N/N=C/c1ccccc1O)NC12CC3CC(CC(C3)C1)C2 | -4 | -2 | -1 | 7 | -4 | 0 | nt | nt
O=S(=O)(c1ccc(NC2CCCc3ccccc32)nc1)N1CCOCC1 (centres undefined) | 0 | 19* | -2 | -3 | 9 | 0 | 7 | 12
N#CCC(=O)N/N=C\c1cc(Br)ccc1OC/C=C/c1ccccc1 | -5 | nt | 4 | -1 | -8 | 3 | nt | nt
Brc1ccc2[nH]c3c(N4CCc5ccccc5C4)ncnc3c2c1 | nt | 55* | nt | nt | -59 | 1 | 41* | 66*
CCOC(=O)c1cc(S(=O)(=O)N(C)Cc2ccccc2)cn1C | 1 | -2 | -2 | 4 | 8 | 1 | nt | nt
O=C(NNC(=O)c1ccc(Cl)nc1)c1ccncc1 | 2 | 3 | -4 | 1 | 1 | -1 | nt | nt
COc1cc(/C=C2\SC(=S)N(Nc3ccccc3)C2=O)ccc1O | 11 | 128* | -28 | -114 | -119 | 50 | 142* | 9
CC[n+]1ccc(/C=C/c2c[nH]c3ccccc23)cc1 | 102* | 24* | -120 | -14 | -46 | 61* | 41* | 71*
COCC(=O)N1CCC2CC1c1c(-c3ccc(C(F)(F)F)cc3)cccc12 (centres undefined) | -3 | nt | 0 | 3 | 6 | 1 | nt | nt
Cc1ccc(/C=C/c2ccc(N(C)C)cc2)[n+](C)c1 | 39* | 18* | -54 | -10 | -13 | 6 | 25* | 91*
CCOC(=O)C1CCCN(C2=NC(=O)/C(=C/c3ccc(O)c(OCC)c3)S2)C1 (centres undefined) | 2 | 23* | -6 | -25 | 5 | 2 | 72* | 11
CCC[C@H](CN[C@@H](CNC)[C@H](C)CC)NCCc1cc(C(F)(F)F)cc(C(F)(F)F)c1 | 11 | 6 | 1 | 8 | -37 | 7 | nt | nt
O=C(O)c1ccccc1Nc1ccccc1C(=O)O | -1 | 1 | -7 | 5 | 20 | 1 | nt | nt
Cn1c(SCc2nc3ccccc3[nH]2)nnc1-c1cccc(Cl)c1 | nt | nt | nt | nt | nt | nt | nt | nt | FP fluor counter=>55
CCN1/C(=C\C(=S)Nc2ccccc2)Sc2ccccc21 | 1 | 21* | -3 | -5 | -13 | -1 | 2 | 13
Nc1c(C(=O)c2ccccc2)sc2nsc(SCCN3CCOCC3)c12 | nt | 29* | nt | nt | -92 | 69* | 61* | 58*
CCCCNC(=O)N1CCN(c2ccccc2OCC)CC1 | 0 | 4 | 3 | 5 | 9 | -2 | nt | nt
SMILES | cardiac RTF act | IDE cell inh | Cardiac RTF inh | IDE cell activ | CRFBP-R2 block | CRFR2-BP ag | IDE inh confirm | HEK293 tox | others
COC(=O)C1C2CC3c4[nH]c5cc(OC)ccc5c4CCN3CC2CC(O)C1OC (centres undefined) | 5 | nt | -8 | -1 | -3 | 3 | nt | nt
CC(C)CCNc1ncnc2c1cnn2Cc1ccccc1Cl | -2 | 21* | 2 | -14 | -6 | -8 | 9 | 19
CC1(c2ccccc2)NC(=O)N(CC(=O)Nc2ccc3c(c2)OCO3)C1=O (centres undefined) | 0 | -1 | -3 | 1 | -1 | -2 | nt | nt
COc1ccc(N2C(=O)CSC2c2cccc(F)c2)cc1 (centres undefined) | 5 | -3 | -1 | 5 | 9 | -3 | nt | nt
COc1ccc(OCC(CO)N2CCN(c3ccccc3)CC2)cc1 (centres undefined) | -5 | nt | -4 | 5 | -23 | -2 | nt | nt
COc1cc(/C=C2\SC(=N)N(c3ccc4c(c3)OCO4)C2=O)cc(OC)c1O | 5 | 81* | -11 | -58 | -6 | 38 | 72* | 11
O=C(Nc1ccc(Cl)cc1)N1CCN(c2ccc3nnc(-c4ccc(F)cc4)n3n2)CC1 | 2 | 22* | 0 | -29 | -4 | 2 | 13 | 11
Cc1cc(NS(=O)(=O)c2cn(C)nc2C)no1 | 4 | -4 | -3 | 4 | -1 | 0 | nt | nt
CCCCOc1ccc(S(=O)(=O)N2CCN(c3ccc(N4CCN(CC)CC4)nn3)CC2)cc1 | -9 | 4 | -15 | 0 | 7 | -2 | nt | nt
O=C(CCC(=O)c1ccc(Br)cc1)Nc1cccnc1 | 4 | -3 | 7 | 0 | 15 | 3 | nt | nt
COc1ccc(N=C2NC(=O)/C(=C/c3ccc(O)c(OC)c3)S2)cc1 | 3 | 25* | -6 | -24 | -10 | 4 | 32* | 12
CCCCNC(=O)c1oc2ccc(S(=O)(=O)N3CCCC3)cc2c1C | -2 | 1 | -10 | 3 | -11 | -1 | nt | nt
CN1/C(=C\C=C2/C(=O)Oc3ccccc3C2=O)C(C)(C)c2ccccc21 | nt | 184* | nt | nt | -383 | 323* | 61* | 23*
COc1cc(/C=C2\SC(=O)N(CC(=O)Nc3ccccc3F)C2=O)cc(Cl)c1O | -1 | 48* | -3 | -138 | -150 | 169* | 96* | 17
COc1ccc(C(=O)CSc2n[nH]c(=O)n2Cc2ccco2)cc1 | 3 | 18* | -8 | 3 | 11 | 0 | 10 | 12
